What is called inhibition is the relative decrease from the control value, in per cent.

Each structure is given as a SMILES string. In all, about 220,000 compounds went through this assay and about 2,000 (0.91%) were called active. Another 2% or so got no clear call; they are omitted. A selection follows. Potency and affinity values are given separately. Values without a mark were called inactive. Rule as the data show it: inconclusive = inhibition above about 80% without an active follow-up result; inactive = below that; test concentration not stated here.

This assay can be described thus: M. tuberculosis H37Rv growth inhibitors, H37Rv strain (AID 1626).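 Also: bacteria incubated seven days before Alamar blue readout; 0% = bacteria only wells and 100% = bacteria with antibiotic wells.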 The note with it: hits give high values, concentration not given here.
In the case of `CCOc1ccc(NC(=O)CSc2nccn2C)cc1`, the inhibition was -4.59%.
Under `Cc1ccc(NC(=O)CSC2=NCCN2)cc1` stands -0.03%.
Under `CCCCOc1ccc(NC(=O)CN2CCN(C(=O)OCC)CC2)cc1` stands -7.38%.
For the compound `COc1cc2c(cc1OC)C(c1ccco1)CC(=O)N2` (stereo not drawn), the inhibition is -0.34%.
Under `COc1cc(/C=C/c2ccc3cccc([N+](=O)[O-])c3n2)ccc1OCC(=O)O` stands 6.21%.
Under `CC(=O)Nc1ccc(/C=C/c2ccc3c([N+](=O)[O-])cccc3n2)cc1` stands -0.6%; under `Cc1ccc(C(c2sc3nc(C)nn3c2O)N2CCOCC2)cc1` (stereo not drawn), -3.42%; under `CCOC(=O)c1ccc(NC(=O)c2nc[nH]c2C(=O)N[C@@H](CC(C)C)C(=O)OCc2ccccc2)cc1`, -7.55%.
The figure for `CNC(=O)c1[nH]cnc1C(=O)Nc1ccc(C)cc1` is 16.9%; for `CCOC(=O)c1ccc(NC(=O)c2nc[nH]c2C(=O)NC)cc1` it is -7.95%; for `COc1ccc(NC(=O)c2nc[nH]c2C(=O)N[C@@H](C)C(=O)OC(C)(C)C)cc1` it is 5.92%.
As to `CNC(=O)c1[nH]cnc1C(=O)Nc1ccc(OC)cc1`, the inhibition was 5.16%.
The figure for `Cc1ccc(NC(=O)c2nc[nH]c2C(=O)Nc2ccc(C)cc2)cc1` is -0.81%.
The figure for `Cc1ccc(CSc2ncnc3ccccc23)cc1` is 5.46%.
Regarding `CCCOc1ccc(C(=O)NCC2OCCc3ccccc32)cc1OC` (stereo not drawn), the inhibition was -1.65%.
The figure for `CCOC(=O)C1CCCN(C2CC(=O)N(c3cccc(C)c3)C2=O)C1` (stereo not drawn) is -3.61%; for `CN(C)c1c(F)cc(C(=O)NCc2ccccc2)cc1F` it is -11.1%.
Under `CN(CC(=O)Nc1ccc(Cl)cc1)CC(=O)Nc1cc(Cl)ccc1C#N` stands -1.32%; under `ClCc1csc(N/N=C/c2cccs2)n1`, -4.27%.
The figure for `CNc1nc(OC)nc(N2CCOCC2)n1` is -9.75%.
Turning to `CSc1cccc(CN2CCN(Cc3ccccc3)C(CCO)C2)c1` (stereo not drawn), the inhibition is 3.04%.
The figure for `O=C1c2ccccc2S(=O)(=O)c2cc(C(=O)N3CCN(c4ccc(Cl)cn4)CC3)ccc21` is 5.58%; for `CSc1nnc(-c2ccccc2)c(-c2ccccc2)n1` it is 13.9%.
For the compound `CSc1ncc(-c2ccccc2)cn1`, the inhibition was 2.05%.
The figure for `COc1ccccc1-c1ccc(SCc2ccc(F)cc2)nn1` is -3.99%.
The figure for `O=C(O)/C=C/C(=O)Nc1ccc(C(=O)c2ccccc2)cc1` is -9.86%.
In the case of `CCOc1ccc(-c2cn3ccccc3n2)cc1`, the inhibition was 1.22%.
The figure for `CCOC(=O)c1cccc(S(=O)(=O)N(CCO)Cc2cc3cc(OC)ccc3[nH]c2=O)c1` is -6.73%.
The figure for `Cc1ccc(NCc2nc3ccccc3n2CCOc2ccccc2)cc1` is 4.17%; for `COc1ccc(NCc2nc3ccccc3n2CCOc2ccccc2)cc1` it is 77.4%.
The figure for `CC(OC(=O)C1CC1)C(=O)Nc1cc(C(F)(F)F)ccc1Cl` (stereo not drawn) is -2.2%; for `O=C(OC(c1ccccc1)c1nccc2ccccc12)c1cccc([N+](=O)[O-])c1` (stereo not drawn) it is 2.31%.
`CC(C)C(OC(=O)c1ccccc1)c1nccc2ccccc12` (stereo not drawn): the inhibition was 1.56%.
The figure for `O=C(CC1SC(=Nc2ccccc2)N(CCc2c[nH]c3ccccc23)C1=O)Nc1ccccc1F` (stereo not drawn) is 11.6%; for `COc1cc(/C=C(\C#N)C(=O)NCC2CCCO2)cc(OC)c1OC` (stereo not drawn) it is 2.41%; for `CCCCCCN1C=CC=C/C1=C/C=C(C#N)C#N` it is -1.95%.
Under `CCCOc1ccc(C(=O)C(CN2CCOCC2)c2ccccc2)cc1` (stereo not drawn) stands 78.9%; under `CCCCOc1ccc(C(=O)C(CN2CCOCC2)c2ccccc2)cc1` (stereo not drawn), 66.5%; under `COc1ccc(C(=O)CN2CCOCC2)cc1F`, -8.03%.
For `COc1ccc(C(O)C(CN2CCOCC2)c2ccccc2)cc1F` (stereo not drawn), the inhibition was -9.62%.
The figure for `CC(NC1CCCCC1)C(O)C12CC3CC(CC(C3)C1)C2` (stereo not drawn) is -0.62%; for `CCn1nc(C(=O)OCC(=O)c2cc(C)n(Cc3cccs3)c2C)c2ccccc2c1=O` it is -3.97%; for `CN1CCN(NC(=O)c2cccc(C(F)(F)F)c2)CC1` it is -1.25%.
The figure for `CCNc1nc(NC(C)(C)C)nc(N(C#N)CC)n1` is 2.33%.
As for `COc1ccc(Nc2nc3c(C)cccn3c(=O)c2C=NCc2ccccc2)cc1`, the inhibition was 10.2%.
The figure for `Cc1cccn2c(=O)c(C=Nc3ccccc3)c(NCCO)nc12` is 2.59%; for `COc1cc(C(=O)OCC(=O)NC2CCS(=O)(=O)C2)c([N+](=O)[O-])cc1OC` (stereo not drawn) it is -0.03%.
Under `COC(CC(=O)NNC(=S)Nc1ccc(Cl)cc1)OC` stands 4.27%; under `CCOC(=O)C1=C(N)N(c2ccc(N3CCCCC3)cc2)C(=O)C1`, -16.5%.
Under `Cc1ccc([N+](=O)[O-])cc1NC(=O)CN(C(=O)c1ccc(Cl)cc1)C1CCCCC1` stands 3.68%; under `O=C(CN(C(=O)c1ccccc1Cl)C1CCCCC1)Nc1ccc(Cl)c([N+](=O)[O-])c1`, -3.85%.
Take `Cc1ccccc1NC(=O)C(=O)NCCCN1CCOCC1`: the inhibition was -3.37%.
For `COc1cc(/C=C/C(=O)c2ccc(O)cc2)ccc1OCC#N`, the inhibition was 17.5%.
Consider `COc1cc(C(=O)O/N=C(\N)c2cccc([N+](=O)[O-])c2)cc(OC)c1OC`, for which the inhibition was -4%.
The figure for `COc1cc(/C=C/C(=O)c2ccc(C)c([N+](=O)[O-])c2)cc(OC)c1O` is 9.83%; for `COc1cccc(OCCNC(=O)c2cccc(OC)c2)c1` it is 4.61%; for `COc1cc(/C=C/C(=O)c2ccc(C)cc2)ccc1OCC#N` it is 8.8%.
The figure for `COc1cccc(/C=C/C(=O)c2ccc(C)c([N+](=O)[O-])c2)c1` is 17.5%; for `COc1cccc(C(=O)/C=C/c2ccc(SC)cc2)c1` it is 5.8%; for `O=C(NCCOc1ccccc1)c1cc(C(=O)NCCOc2ccccc2)cc([N+](=O)[O-])c1` it is 15.8%.
Take `CC(=O)c1c(C)[nH]c(C(=O)CSc2nnc(CN3CCCCCC3=O)n2-c2ccccn2)c1C`: the inhibition was -2.46%.
On to `Cc1ccc(C(=O)N(c2ccccc2)C2CC(C)N(C(=O)c3ccco3)c3ccccc32)cc1` (stereo not drawn), for which the inhibition was 0.9%.
`CCn1c(SCC(=O)Nc2nccs2)nnc1-c1ccccc1`: the inhibition is -4.51%.
Under `Clc1cc2nc[nH]c2cc1Cl` stands -8.63%; under `CCCc1cc(=O)[nH]c(SCc2csc(-c3ccccc3)n2)n1`, -1.65%; under `Nc1nnc(-c2cccc(F)c2)s1`, 1%.
Under `CC1CN(c2ccc(S(=O)(=O)N3CCOCC3)cn2)CC(C)O1` (stereo not drawn) stands -1.99%.
The figure for `CC(=O)c1cc(C#N)c(SCc2ccc(F)cc2)nc1C` is -3.8%.
Consider `Cc1ccc(S(=O)(=O)CCN2CCC(n3cccc3)CC2)cc1`, for which the inhibition is -2.9%.
Under `COc1ccc(Oc2ccc(/C=C/C(=O)c3cccc(OC)c3)cc2[N+](=O)[O-])cc1` stands 4.34%; under `O=C(/C=C/c1cccc([N+](=O)[O-])c1)Nc1cccc(NC(=O)c2cccs2)c1`, 13.1%.
The figure for `COc1cc(/C=C/C(=O)OCC(=O)NC(=O)NC(C)C)ccc1OCC#N` is 11.7%; for `O=C(/C=C/c1cccc([N+](=O)[O-])c1)Nc1ccc(NC(=O)c2cccs2)cc1` it is 3.17%; for `O=C(/C=C/c1ccc(N2CCCCC2)c([N+](=O)[O-])c1)c1ccc(O)cc1` it is 52.4%.
Under `COc1cc(/C=C/C(=O)O)cc(OC)c1OC` stands -1.87%.
As to `COc1cc(/C=C/C(=O)OCC(=O)NC(=O)NC(C)(C)C)ccc1OCC#N`, the inhibition is 53.3%.
The figure for `COc1cc(/C=C/C(=O)c2ccccc2O)cc(OC)c1OC` is -1.73%; for `CCN(C(=O)CSc1nnc(-c2ccc(Cl)cc2)n1C)C1CCS(=O)(=O)C1` (stereo not drawn) it is 1.77%.
The figure for `O=C(NCc1nnc(SCC(=O)N2CCOCC2)o1)c1cccs1` is 3.48%.
With `COc1ccc(-n2cc(CNCCN3CCOC3=O)c(-c3ccccc3Cl)n2)cc1`, the inhibition was 2.78%.
The figure for `COC(=O)NC(NC(=S)Nc1cccc(C)c1)C(Cl)(Cl)Cl` (stereo not drawn) is -2.36%.
The figure for `O=C(/C=C/c1ccccc1)NC1CC2CCC1C2` (stereo not drawn) is 0.01%.
Take `O=C(/C=C/c1ccccc1F)c1ccoc1`: the inhibition was 2.06%.
Under `CN(C)/C=C/C(=O)c1cccc([N+](=O)[O-])c1` stands 6.88%; under `O=C(/C=C/c1ccc([N+](=O)[O-])cc1)NC1CC2CCC1C2` (stereo not drawn), 73.7%; under `O=c1c2ccccc2ncn1CCOCCOc1cccc(Br)c1`, -2.48%.
Under `CC(C)(C)c1ccc(OCCOc2ccc(C(C)(C)C)cc2NC=O)c(NC=O)c1` stands 7.57%.
Regarding `Cc1cc(NC(=O)CSc2ccc(-c3cccc([N+](=O)[O-])c3)nn2)no1`, the inhibition is 13.3%.
Turning to `Cn1c(O)c(N=NC(=O)C2COc3ccccc3O2)c2ccccc21` (stereo not drawn), the inhibition is 2.52%.
Under `COc1ccc(Br)cc1CN(C)C(C)C(=O)Nc1cc([N+](=O)[O-])ccc1OC` (stereo not drawn) stands 6.06%.
Under `O=Nc1c(O)n(Cc2cccc(Cl)c2)c2ccccc12` stands -7.32%; under `c1ccc(Cc2nn3c(COc4ccccc4)nnc3s2)cc1`, 8.35%; under `CSc1nc(C)c(Cc2c(F)cccc2Cl)c(=O)[nH]1`, -5.44%.
Regarding `C=C(C)C1CC=C(CN2CC(C)OC(C)C2)CC1` (stereo not drawn), the inhibition is -0.53%.
For `Cc1ccc(NC(=O)CN(C)C(=O)COc2c(Cl)cc(Cl)c3ccc(C)nc23)cc1`, the inhibition is 5.82%.
Under `COC(=O)COc1c(Cl)cc(Cl)c2ccc(C)nc12` stands 70.4%; under `Cc1ccc2c(Cl)cc(Cl)c(OCC(=O)O)c2n1`, -9.9%.
Under `Cc1ccc2c(Cl)cc(Cl)c(OCC(=O)N(C(C)C)C(C)C)c2n1` stands 7.37%.

Values taken from PubChem BioAssay AID1626 (SRMLSC, 2009).
